Hit rate of the full screen: of about 2,300 compounds, about 550 (24%) were called active. The rule behind the calls is not given here. A selection follows. Measured potencies and affinities stand elsewhere.
Assay: Vero E6 cell cytotoxicity, dose response, cytotoxicity control for non-replicating M. tuberculosis project, secondary assay (AID 492998)
Settings: series mostly up to 20 µM
With COC(=O)COc1ccc2c(-c3ccc(OC)cc3)cc(=O)oc2c1 the outcome was “inactive”.
With Cc1cccc(C)c1N1C(=O)CC(N2CCSCC2)C1=O (stereo unspecified) the outcome was “inactive”.
With Cc1ccc(C(=O)OCC(=O)N2CCCCCC2)c(O)c1 the outcome was “inactive”.
For Cc1ccc(CCC(=O)Nc2ccc([N+](=O)[O-])cc2)o1, the outcome was “inactive”.
For CN(C)c1ccc(NC(=O)COC(=O)c2cc(Cl)ccc2[N+](=O)[O-])cc1, the outcome was “inactive”.
With CC[n+]1c(/C=C(\C)Nc2ccccc2)sc2ccccc21 the outcome was “inactive”.
For CC(C)(C)c1cc(CN2CCN(CCO)CC2)cc(C(C)(C)C)c1O, the outcome was “inactive”.
In the case of COc1ccc(-c2noc(CCC(=O)Nc3cccc(C)c3)n2)cc1, the outcome is reported as “inactive”.
In the case of Cc1ccc2c(CC(=O)OCC(=O)Nc3ccc(Cl)cn3)coc2c1, the outcome is reported as “inactive”.
For CC(C)OC(=O)COc1ccc(-c2ccccc2)cc1, the outcome was “inactive”.
In the case of OC(CNCCc1ccc(C(F)(F)F)cc1)COc1ccc2ccccc2c1 (stereo unspecified), the outcome is reported as “inactive”.
In the case of Cc1noc(C)c1COc1ccc(C(=O)Nc2ccccn2)cc1, the outcome is reported as “inactive”.
For N#Cc1nc(-c2ccc(OCc3ccccc3)cc2)oc1NCCCn1ccnc1, the outcome was “inactive”.
With O=C(c1ccccc1[N+](=O)[O-])N1N=C(c2ccccc2)CC1(O)C(F)(F)F (stereo unspecified) the outcome was “inactive”.
With CC1=NN(C(=O)c2csc(C(C)C)c2)C(O)(C(F)(F)F)C1 (stereo unspecified) the outcome was “inactive”.
In the case of CC1=NN(C(=O)c2csc(C)c2)C(O)(C(F)(F)F)C1 (stereo unspecified), the outcome is reported as “inactive”.
With CC1=NN(C(=O)c2ccc(Cn3nc(C)c(Br)c3C)cc2)C(O)(C(F)(F)F)C1 (stereo unspecified) the outcome was “inactive”.
For CC(=O)N(c1nnc(-c2ccc(C)cc2)s1)C1CCCC1, the outcome was “inactive”.
In the case of COc1ccc(-c2nnn(Cc3ccccc3)n2)cc1, the outcome is reported as “inactive”.
With Cc1nnc(N/N=C/c2ccc(-c3ccc(Br)cc3)o2)n1N the outcome was “inactive”.
In the case of O=C(OCC(=O)N1CCC(c2ccccc2)=N1)c1ccc([N+](=O)[O-])s1, the outcome is reported as “inactive”.
With O=C(NCCCN1CCOCC1)c1ccc(CSc2ccc(Cl)cc2)cc1 the outcome was “inactive”.
In the case of COc1cccc(C(=O)OCn2nnc3ccccc3c2=O)c1OC, the outcome is reported as “inactive”.
With O=C(OCn1nnc2ccccc2c1=O)c1ccc(Br)o1 the outcome was “inactive”.
With C=CCOc1ccc(CNCCO)cc1OCC the outcome was “inactive”.
In the case of CCc1cc(OCCCCNCc2ccccc2)ccc1Cl, the outcome is reported as “inactive”.
With CCCn1nnnc1NCc1ccc(CC)cc1 the outcome was “inactive”.
For O=C(CCCSc1nc2ccccc2s1)NCc1ccco1, the outcome was “inactive”.
For CC(C)CCC1=NN(C(=O)c2ccco2)C(O)(C(F)(F)F)C1 (stereo unspecified), the outcome was “inactive”.
In the case of O=C1CC(=O)CC(c2ccccc2)C1, the outcome is reported as “inactive”.
With Cc1cccc(N2CCN(Cc3ccc([N+](=O)[O-])o3)CC2)c1C the outcome was “inactive”.
In the case of CCCC(=O)N1CCC(Cc2ccccc2)CC1, the outcome is reported as “inactive”.
In the case of NC1=NC[C@H](Cc2ccccc2)N1CCCCC1CCCCC1, the outcome is reported as “inactive”.
With CCc1ccc(N2CCN(CCNC(=O)Nc3ccc(OC)cc3)CC2)cc1 the outcome was “inactive”.
With COc1ccc(-c2cc(C(F)(F)F)nc(S(C)(=O)=O)n2)cc1 the outcome was “inactive”.
In the case of CC(=O)Oc1c(-c2ccco2)oc2ccccc2c1=O, the outcome is reported as “inactive”.
In the case of O=C(Oc1c(-c2ccco2)oc2ccccc2c1=O)c1cccnc1, the outcome is reported as “inactive”.
In the case of Cc1ccc2c(C)ccc(O)c2n1, the outcome is reported as “inactive”.
In the case of Cc1cccc(NCc2nnc(-c3ccccc3)o2)c1C, the outcome is reported as “inactive”.
With CC(C)(C)C(=O)COc1ccccc1[N+](=O)[O-] the outcome was “inactive”.
For O=C(Nc1nnc(-c2ccc3c(c2)CCCC3)o1)c1c(F)cccc1F, the outcome was “inactive”.
For Cc1cccc(C(=O)Nc2nnc(-c3cccnc3)o2)c1, the outcome was “inactive”.
With CCCCNC(=O)Nc1nnc(-c2ccc(OCC)cc2)o1 the outcome was “inactive”.
In the case of CCS(=O)(=O)c1ncc(Cl)c(C(=O)Nc2ccc(S(=O)(=O)N(C)c3ccccc3)cc2)n1, the outcome is reported as “inactive”.
With CCOc1ccc(C(=O)Nc2nnc(C3=COCCO3)o2)cc1 the outcome was “inactive”.
For COc1cccc(C(=O)OCC(=O)Nc2nnc(-c3ccccc3)o2)c1, the outcome was “inactive”.
In the case of CCOc1ccccc1C(=O)OCC(=O)Nc1nnc(-c2ccccc2)o1, the outcome is reported as “inactive”.
With c1ccc(-c2nnc(SCc3cn4ccsc4n3)o2)cc1 the outcome was “inactive”.
For CCS(=O)(=O)c1ncc(Cl)c(C(=O)Nc2ccc(C)cc2)n1, the outcome was “inactive”.
With CCCCn1c(N)c(-c2nc3ccccc3o2)c2c([N+](=O)[O-])nn(CC)c(=O)c21 the outcome was “inactive”.
For CCOC(=O)c1sc(NC(=O)CCN2CC(C)OC(C)C2)c(C(=O)OCC)c1C (stereo unspecified), the outcome was “inactive”.
For CCCNC(=O)NC(=O)COc1ccc(-c2ccc(C#N)cc2)cc1, the outcome was “inactive”.
With Cc1ccc(NCCC(=O)c2cccs2)cc1Cl the outcome was “inactive”.
With Cc1ccc(Sc2ncccc2N)cc1 the outcome was “inactive”.
With Oc1ccccc1CN1CCCC(N2CCN(c3cccc(C(F)(F)F)c3)CC2)C1 (stereo unspecified) the outcome was “inactive”.
With C/C(=N\Nc1cccc2cccnc12)c1ccccn1 the outcome was “inactive”.
With CC(C)c1ccc(/C=N/NC(=O)c2ccccn2)cc1 the outcome was “inactive”.
With Cc1ccnc(NC(=O)CCc2c[nH]c3ccccc23)c1 the outcome was “inactive”.
In the case of C/C(=N\Nc1ccc(Cl)cc1)c1ccccn1, the outcome is reported as “inactive”.
With COc1cc(/C=N/NC(=O)c2ccccn2)ccc1OC(=O)c1cccs1 the outcome was “inactive”.
In the case of CC(/C=C\C=C\c1ccccc1)=N\NC(=O)c1cncc(Br)c1, the outcome is reported as “inactive”.
For COc1ccc2oc(=O)c(/C(C)=N/NC(=O)c3ccncc3)cc2c1, the outcome was “inactive”.
In the case of O=C(CCc1c[nH]c2ccccc12)Nc1ncccc1O, the outcome is reported as “inactive”.
For CCCn1nnnc1NC(=O)COc1ccc(Br)cc1, the outcome was “inactive”.
In the case of Cc1ccccc1-n1c(C)cc(/C=N/NC(=O)c2ccncc2)c1C, the outcome is reported as “inactive”.
With O=[N+]([O-])c1ncccc1Oc1nc(-c2cccnc2)nc2ccccc12 the outcome was “inactive”.
For Clc1ccccc1OCc1nnc(-c2ccccc2)o1, the outcome was “inactive”.
With CCOC(=O)/C=C1\Nc2ccccc2OC1=O the outcome was “inactive”.
In the case of N=c1oc2ccccc2cc1C(=O)Nc1ccccc1, the outcome is reported as “inactive”.
With N#CC(C(=O)Nc1ccccc1)=C1Nc2ccccc2N1 the outcome was “inactive”.
In the case of Cc1ccc(OC(=O)c2ccc(Br)o2)cc1, the outcome is reported as “inactive”.
For CCC(=O)c1ccc(OCC(=O)OCC(=O)c2cc(C)n(C3CC3)c2C)cc1, the outcome was “inactive”.
In the case of CC(C)(C)NCc1cc(Br)ccc1OCc1cccs1, the outcome is reported as “inactive”.
In the case of O=C(OCC(=O)N1CCN(c2ccccc2)CC1)c1cnc(Cl)c(Cl)c1, the outcome is reported as “inactive”.
With O=C(NCc1ccco1)c1nc2ccccc2s1 the outcome was “inactive”.
With O=C1CC(N2CCN(c3ccccc3)CC2)C(=O)N1CCc1ccccc1 (stereo unspecified) the outcome was “inactive”.
With COC(=O)COc1ccc(-c2ccccc2)cc1C=O the outcome was “inactive”.
In the case of CC(C)(O)C#Cc1ccc(C(=O)Nc2ccc3c(c2)OCO3)s1, the outcome is reported as “inactive”.
With C#CCSc1nnc(-c2ccc([N+](=O)[O-])cc2)o1 the outcome was “inactive”.
With N/N=C(/Cc1nc2ccccc2[nH]1)c1ccc([N+](=O)[O-])cc1 the outcome was “inactive”.
With O=[N+]([O-])c1ccc2nc(SCc3cn4ccccc4n3)[nH]c2c1 the outcome was “inactive”.
In the case of O=C(Nc1nc2ccccc2[nH]1)c1cccc([N+](=O)[O-])c1, the outcome is reported as “inactive”.
In the case of CC1(C)CC(=O)C(C2NCCc3ccccc32)=C(O)C1 (stereo unspecified), the outcome is reported as “inactive”.
In the case of CCCOc1ccc(N2CC(C(=O)Nc3ccccn3)CC2=O)cc1 (stereo unspecified), the outcome is reported as “inactive”.
In the case of COc1ccc(/C=N/NC(=O)C(=O)NCc2cccnc2)cc1OC, the outcome is reported as “inactive”.
For COc1cc(OC)c2c(OC)cccc2n1, the outcome was “inactive”.
With CC(C)(C)Sc1ccc2nc3c(n2c1)CCCC3 the outcome was “inactive”.
With CC(/C=C/c1ccc2c(c1)OCO2)=N/NC(=O)C1COc2ccccc2O1 (stereo unspecified) the outcome was “inactive”.
In the case of CCOC(=O)Cn1nc(/C=C/c2ccccc2)ccc1=O, the outcome is reported as “inactive”.
In the case of CCOc1cccc2cc(C(=O)NC(C)c3ccccc3)c(=N)oc12 (stereo unspecified), the outcome is reported as “inactive”.
With O=C(N/N=C/c1ccc(O)cc1)c1cccc(C(F)(F)F)c1 the outcome was “inactive”.
In the case of O=C(Nc1nnc(C2=COCCO2)o1)c1cccc(C(F)(F)F)c1, the outcome is reported as “inactive”.
With Nc1ccccc1Nc1ccccc1 the outcome was “inactive”.
In the case of CCCCCCOC(=O)C(C#N)c1nc2ccccc2nc1N1CCN(CC)CC1 (stereo unspecified), the outcome is reported as “inactive”.
In the case of CCCn1c(O)c(N=NC(=O)c2ccco2)c2ccccc21, the outcome is reported as “inactive”.
In the case of CCc1ccc(N2C(=O)CC(N3CCC(C(=O)OC)CC3)C2=O)cc1 (stereo unspecified), the outcome is reported as “inactive”.
In the case of O=C(NCCc1c[nH]c2ccccc12)c1cc2ccccc2oc1=O, the outcome is reported as “inactive”.
In the case of O=C(CNC(=O)c1ccccc1)OC1CCCCC1, the outcome is reported as “inactive”.
With Cc1cc(C)cc(OCC(=O)N/N=C/c2ccc([N+](=O)[O-])o2)c1 the outcome was “inactive”.
In the case of CCCCCCCC(=O)N/N=C/c1ccc([N+](=O)[O-])o1, the outcome is reported as “inactive”.
For O=C(CCSc1nnc(-c2ccccc2)o1)N1CCOCC1, the outcome was “inactive”.
With Cc1cc(C)n2nc(N)c(N=Nc3ccccc3)c2n1 the outcome was “inactive”.
For CCC(C)n1nnc2c(=O)oc3ccccc3c21 (stereo unspecified), the outcome was “inactive”.
For CCOc1ccc(NC(=O)COC(=O)C2(C)CC2(Cl)Cl)c([N+](=O)[O-])c1 (stereo unspecified), the outcome was “inactive”.
With N#Cc1cc(N)ccc1-n1cccc1 the outcome was “inactive”.
With N/C(=N\OC(=O)CC1CCCCC1)c1ccncc1 the outcome was “inactive”.
With CC(C)CN1C(=O)CC(Sc2ccccc2C(=O)O)C1=O (stereo unspecified) the outcome was “inactive”.
With O=C1CC(N2CCC(c3nc4ccccc4o3)CC2)C(=O)N1 (stereo unspecified) the outcome was “inactive”.
For COc1ccccc1NC(=O)CCN1CCN(c2ccc(Cl)cc2)CC1, the outcome was “inactive”.
With CC(C)n1c(=S)[nH]c2ccccc2c1=O the outcome was “inactive”.
In the case of Cc1ccc(C(=O)N/N=C\c2ccc[nH]2)cn1, the outcome is reported as “inactive”.
For O=C(N/N=C/c1ccc([N+](=O)[O-])s1)c1ccccc1, the outcome was “inactive”.
With Cc1ccc(C(=O)N/N=C\c2ccc(-c3ccc(Cl)cc3)o2)cn1 the outcome was “inactive”.
In the case of O=C(N/N=C/c1ccc(Br)s1)c1cccnc1, the outcome is reported as “inactive”.
With Cn1cccc1/C=N/NC(=O)c1ccncc1 the outcome was “inactive”.
For Cc1ccc(C(=O)N/N=C/C=C/c2ccccc2)cc1, the outcome was “inactive”.
For COc1cccc(-c2nc(C=O)cs2)c1, the outcome was “inactive”.
For CCCOc1ccc(N2C(=O)CC(N3CCCC(C(=O)N4CCCC4)C3)C2=O)cc1 (stereo unspecified), the outcome was “inactive”.
With COC(=O)CN(C#N)c1nc(SC)nc(N(C)C)n1 the outcome was “inactive”.
In the case of CC(C)C[C@H]1CN=C(Nc2ccccc2)N1CCCC1CCCCC1, the outcome is reported as “inactive”.
For CCSc1nc(O)c(C2OC(=O)c3c2ccc(OC)c3OC)c(=O)n1-c1ccccc1 (stereo unspecified), the outcome was “inactive”.
